Source: PubChem BioAssay AID1779 (Sanford-Burnham Center for Chemical Genomics, 2009)
Hit rate of the full screen: of about 290,000 compounds, about 160 (0.055%) were called active. Rule as the data show it: active = inhibition above about 50%; inactive = the rest. What follows is part of a selection rich in actives, with near analogues and random picks from the rest.

These compounds were tested against Tyrosine-protein phosphatase non-receptor type 22 (Homo sapiens) (UniProt Q9Y2R2) (assay: PTPN22 lymphoid phosphatase activity blockers – biochemical, fluorescence intensity, uHTS (AID 1779;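 also: plate controls were vehicle with enzyme for no effect and no enzyme for full effect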)). Conditions: recombinant LYP phosphatase, at 11.5 µM, hits give high values.
Chain of Tyrosine-protein phosphatase non-receptor type 22 (Homo sapiens) (Q9Y2R2 whole entry, looked up): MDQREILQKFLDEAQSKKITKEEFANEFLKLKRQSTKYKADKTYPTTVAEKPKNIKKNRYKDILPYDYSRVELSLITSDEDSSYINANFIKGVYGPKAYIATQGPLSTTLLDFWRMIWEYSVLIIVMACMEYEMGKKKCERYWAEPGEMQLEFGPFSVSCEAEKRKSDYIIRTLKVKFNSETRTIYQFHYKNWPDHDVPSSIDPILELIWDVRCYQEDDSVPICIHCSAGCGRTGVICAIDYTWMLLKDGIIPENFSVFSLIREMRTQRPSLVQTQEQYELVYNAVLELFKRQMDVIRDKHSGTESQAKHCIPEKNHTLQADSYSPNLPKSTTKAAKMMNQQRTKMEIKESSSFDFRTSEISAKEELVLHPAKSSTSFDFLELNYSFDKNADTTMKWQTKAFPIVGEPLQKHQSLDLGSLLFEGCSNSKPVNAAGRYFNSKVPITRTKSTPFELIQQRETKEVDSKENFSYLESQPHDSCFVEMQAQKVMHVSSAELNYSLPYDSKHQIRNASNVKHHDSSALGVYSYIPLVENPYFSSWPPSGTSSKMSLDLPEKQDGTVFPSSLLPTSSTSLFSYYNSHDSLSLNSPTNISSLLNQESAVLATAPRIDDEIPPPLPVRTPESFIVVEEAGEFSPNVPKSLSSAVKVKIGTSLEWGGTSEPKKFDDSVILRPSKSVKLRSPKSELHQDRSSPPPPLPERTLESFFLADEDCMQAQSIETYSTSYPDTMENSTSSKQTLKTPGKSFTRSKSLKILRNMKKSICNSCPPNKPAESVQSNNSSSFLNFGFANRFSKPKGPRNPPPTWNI

Compound | inhibition
CC(=O)C1C(=O)NC23CCCCC2C1c1ccccc1O3 (stereo not given) | 1.8% (inactive)
COc1ccc(-n2c(-c3ccccc3)nc3ccccc3c2=O)cc1 | -9.9% (inactive)
CCC(=O)N1CC(=O)Nc2ccc(F)cc2C1c1ccc(F)cc1 (stereo not given) | 1% (inactive)
CCCCNC(=O)Nc1ccc(C(O)(C(=O)OCC)C(F)(F)F)cc1 (stereo not given) | -8.2% (inactive)
CCN1CCN(c2ccc([N+](=O)[O-])cc2C=C2C(=O)NC(=O)NC2=O)CC1 | -8.1% (inactive)
CCCc1nc2ccccc2c(=O)n1-c1ccc(OC)cc1 | 2.2% (inactive)
CCOC(=O)C(NC(=O)CCl)(Nc1ccc(C(O)(C(=O)OCC)C(F)(F)F)cc1)C(F)(F)F (stereo not given) | 82.4% (active)
CN1CC(C(=O)c2ccc(F)cc2)C(c2ccc(F)cc2)C1 (stereo not given) | -5.4% (inactive)
CCOP(=O)(/C=C(\Cl)c1ccccc1)C(O)c1ccc(F)cc1 (stereo not given) | -5.3% (inactive)
COCc1cc(C2SCC(=O)Nc3c2c(=O)[nH]n3C(C)C)ccc1OC (stereo not given) | -11.3% (inactive)
CCOC(=O)C(O)(c1ccc(NC(=O)Oc2ccccc2)cc1)C(F)(F)F (stereo not given) | -3.1% (inactive)
Cn1ncnc2c(=O)n(C)c(=O)nc1-2 | 71.9% (active)
COc1ccc(-c2nn(CCC#N)cc2C(=O)Nc2ccccc2)cc1OC | -8% (inactive)
CCn1nc(-c2cccs2)nc2c(=O)n(C)c(=O)nc1-2 | 52.8% (active)
Cc1cccnc1-n1c(C)nc2ccccc2c1=O | 90.2% (active)
Cc1cc(OC(=O)c2cccs2)c2c3c(c(=O)oc2c1)CCCC3 | 2.4% (inactive)
CCOC(=O)C(NC(=O)CC)(Nc1ccc(C(O)(C(=O)OCC)C(F)(F)F)cc1C)C(F)(F)F (stereo not given) | -6.6% (inactive)
c1nc2nc3c(c(N4CCNCC4)n2n1)CCCC3 | -3.9% (inactive)
Cc1nc2c(=O)n(C)c(=O)nc-2n(C)n1 | 87.9% (active)
CCOC(=O)c1c(C)n(CC(O)CN2CCOCC2)c2cc(Br)c(OC)cc12 (stereo not given) | -6.1% (inactive)

Compound | inhibition
O=c1c2ccccc2nc(/C=C/c2ccccc2)n1-c1ccc(O)cc1 | 3.1% (inactive)
C=CCC1C(=O)NC(=S)NC1=O | 4.3% (inactive)
COc1ccc(C(=O)N2CCC3(CC2)OCCO3)cc1 | -5% (inactive)
CN(C)CC1CSCCC1(O)c1ccc(C(F)(F)F)cc1 (stereo not given) | -5.6% (inactive)
COc1ccc(-n2c(/C=C/c3ccc(O)cc3)nc3ccccc3c2=O)cc1 | -7.8% (inactive)
O=c1c2ccccc2nc(-c2cccs2)n1-c1ccccc1 | -10.4% (inactive)
CC(=O)c1ccc2c(c1)C1C(Cl)C(Sc3ccccc3[N+](=O)[O-])CC1C(c1ccccc1)N2 (stereo not given) | 6% (inactive)
Cc1cccnc1-n1c(-c2ccccc2)nc2ccccc2c1=O | -1.3% (inactive)
CCn1nc(-c2ccccc2)nc2c(=O)n(C)c(=O)nc1-2 | 60.7% (active)
C=CCN1C(=O)NC(=O)C(Cc2ccc(OC)c(OC)c2)C1=O (stereo not given) | 3.4% (inactive)
Cc1ccc(-c2nc3ccccc3c(=O)n2-c2ncccc2C)cc1 | -0.2% (inactive)
CCn1nc(/C=C/c2ccccc2)nc2c(=O)n(C)c(=O)nc1-2 | 79.3% (active)
O=P(Nc1ccccc1)(Nc1ccccc1)Oc1ccc(Cl)cc1 | -4% (inactive)
CCOc1ccc(-n2c(-c3cccs3)nc3ccccc3c2=O)cc1 | 8.8% (inactive)
CC(=O)c1ccc2c(c1)C1C(Cl)C(Sc3ccccc3[N+](=O)[O-])CC1C(C(=O)O)N2 (stereo not given) | 51.4% (active)
COc1ccccc1N1CCN(CCc2ccccc2)CC1 | -7.3% (inactive)
N=C1c2ccccc2CN1NC(=O)c1ccc(Br)cc1 | -5.9% (inactive)
CCN(CC)C(=O)c1ccc2c(c1)C1C(Cl)C(Sc3ccccc3[N+](=O)[O-])CC1C(C(=O)O)N2 (stereo not given) | 6.1% (inactive)
S=P(Nn1cnnc1)(c1ccccc1)c1ccccc1 | 0.6% (inactive)
c1ccc2c(CN3CCOCC3)c[nH]c2c1 | -8.9% (inactive)
